Holding throughout (experiment): DAPPL (digital affinity profiling via proximity ligation, sequencing); 10 mM Tris-HCl pH 7.5, 50 mM NaCl, 1 mM DTT, 4% glycerol, room temperature, 30 min; GST-TFs on glutathione beads, 16-mer random dsDNA library, 0.1% formaldehyde crosslink after washing; high values mean tight binding
Holding throughout (settings): protein: recombinant; tags: N-terminal GST; dsDNA, one strand shown

For one test, the target named is T1, ETV2 (Homo sapiens, UniProt O00321 1-342).
T1 sequence: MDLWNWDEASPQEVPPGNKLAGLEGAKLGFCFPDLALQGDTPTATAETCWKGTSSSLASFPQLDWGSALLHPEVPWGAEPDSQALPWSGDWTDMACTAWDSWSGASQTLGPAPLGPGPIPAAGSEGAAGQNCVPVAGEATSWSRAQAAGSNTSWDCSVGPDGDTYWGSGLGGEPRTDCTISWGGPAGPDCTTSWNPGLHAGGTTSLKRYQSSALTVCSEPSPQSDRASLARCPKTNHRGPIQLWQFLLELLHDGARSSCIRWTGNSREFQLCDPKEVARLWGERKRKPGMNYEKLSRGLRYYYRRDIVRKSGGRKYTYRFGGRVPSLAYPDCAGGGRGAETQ
The procedure, abridged: (§1)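 The binding signal reported is, for every hexamer, its read frequency for a factor over its read frequency for the tag-only sample. Reads came from pools of yeast-expressed, GST-fused human transcription factors on glutathione beads, barcoded with DNA and mixed with that sample, which were incubated with 200 nmole of a random double-stranded 16-mer DNA library in Tris/NaCl/DTT/glycerol buffer at room temperature for 30 min. After washing, the pools were crosslinked with 0.1% formaldehyde, proximity-ligated with BsaI/T4 ligase for 1 h at 37 °C, PCR-amplified and sequenced on an Illumina NextSeq500.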

The next test addresses T2, ELF3 (Homo sapiens, UniProt P78545 1-371).
T2 sequence: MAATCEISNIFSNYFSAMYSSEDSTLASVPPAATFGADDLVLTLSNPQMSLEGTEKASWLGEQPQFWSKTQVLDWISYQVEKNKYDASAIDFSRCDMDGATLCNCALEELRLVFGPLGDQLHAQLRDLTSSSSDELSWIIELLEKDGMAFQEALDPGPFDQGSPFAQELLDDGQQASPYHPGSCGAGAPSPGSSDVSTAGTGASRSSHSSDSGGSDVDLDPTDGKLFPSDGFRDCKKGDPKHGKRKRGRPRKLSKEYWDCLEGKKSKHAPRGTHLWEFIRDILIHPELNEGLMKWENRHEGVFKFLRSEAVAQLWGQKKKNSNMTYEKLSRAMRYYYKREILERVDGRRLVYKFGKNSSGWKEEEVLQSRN
The procedure, abridged: as §1

The next test concerns the target ETV1 (Homo sapiens, UniProt P50549 1-477). In a few lines:
as §1

A further test has as its target T3, ERF (Homo sapiens, UniProt P50548 1-548).
T3 sequence: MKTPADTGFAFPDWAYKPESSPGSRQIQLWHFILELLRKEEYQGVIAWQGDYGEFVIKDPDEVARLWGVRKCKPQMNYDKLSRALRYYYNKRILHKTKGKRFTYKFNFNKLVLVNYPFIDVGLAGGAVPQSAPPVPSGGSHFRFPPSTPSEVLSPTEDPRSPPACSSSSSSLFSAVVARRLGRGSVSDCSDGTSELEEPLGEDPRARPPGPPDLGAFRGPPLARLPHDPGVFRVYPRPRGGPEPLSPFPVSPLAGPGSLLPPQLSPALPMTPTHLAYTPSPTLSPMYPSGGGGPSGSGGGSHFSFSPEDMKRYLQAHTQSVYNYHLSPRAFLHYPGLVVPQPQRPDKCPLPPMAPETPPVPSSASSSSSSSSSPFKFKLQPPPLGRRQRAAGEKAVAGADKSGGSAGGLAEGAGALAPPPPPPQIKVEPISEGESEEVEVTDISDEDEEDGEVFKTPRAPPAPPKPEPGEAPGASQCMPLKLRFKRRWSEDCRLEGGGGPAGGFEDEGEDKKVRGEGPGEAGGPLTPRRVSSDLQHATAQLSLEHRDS
In a few lines: as §1

Another test addresses T4, ETV3L (Homo sapiens, UniProt Q6ZN32 1-361).
T4 sequence: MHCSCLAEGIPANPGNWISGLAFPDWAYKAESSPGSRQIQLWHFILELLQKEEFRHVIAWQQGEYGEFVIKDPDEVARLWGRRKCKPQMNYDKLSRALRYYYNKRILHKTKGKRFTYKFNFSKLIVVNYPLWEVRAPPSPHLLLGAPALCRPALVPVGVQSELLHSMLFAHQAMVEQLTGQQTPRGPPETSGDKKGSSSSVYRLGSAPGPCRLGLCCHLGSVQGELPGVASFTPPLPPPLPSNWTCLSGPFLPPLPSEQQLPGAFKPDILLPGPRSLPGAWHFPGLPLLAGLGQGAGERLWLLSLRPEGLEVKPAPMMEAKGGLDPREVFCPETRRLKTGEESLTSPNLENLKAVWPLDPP
The procedure, abridged:
as §1

The next test has as its target T5, ETS2 (Homo sapiens, UniProt P15036 1-469).
T5 sequence: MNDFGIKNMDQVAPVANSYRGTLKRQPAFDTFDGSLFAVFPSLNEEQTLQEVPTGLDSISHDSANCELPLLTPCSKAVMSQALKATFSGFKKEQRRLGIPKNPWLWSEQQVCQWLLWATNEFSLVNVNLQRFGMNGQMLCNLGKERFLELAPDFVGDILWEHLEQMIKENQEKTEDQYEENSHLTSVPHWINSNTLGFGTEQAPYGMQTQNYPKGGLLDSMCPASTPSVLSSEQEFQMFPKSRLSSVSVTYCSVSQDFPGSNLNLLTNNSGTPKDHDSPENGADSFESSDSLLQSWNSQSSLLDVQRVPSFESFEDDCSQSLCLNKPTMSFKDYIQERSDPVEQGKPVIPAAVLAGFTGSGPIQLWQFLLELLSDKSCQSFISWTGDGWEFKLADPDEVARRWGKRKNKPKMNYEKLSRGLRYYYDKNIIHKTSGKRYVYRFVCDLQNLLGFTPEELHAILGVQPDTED
The procedure, abridged:
as §1

The target in another test is T6, SPDEF (Homo sapiens, UniProt O95238 1-335).
T6 sequence: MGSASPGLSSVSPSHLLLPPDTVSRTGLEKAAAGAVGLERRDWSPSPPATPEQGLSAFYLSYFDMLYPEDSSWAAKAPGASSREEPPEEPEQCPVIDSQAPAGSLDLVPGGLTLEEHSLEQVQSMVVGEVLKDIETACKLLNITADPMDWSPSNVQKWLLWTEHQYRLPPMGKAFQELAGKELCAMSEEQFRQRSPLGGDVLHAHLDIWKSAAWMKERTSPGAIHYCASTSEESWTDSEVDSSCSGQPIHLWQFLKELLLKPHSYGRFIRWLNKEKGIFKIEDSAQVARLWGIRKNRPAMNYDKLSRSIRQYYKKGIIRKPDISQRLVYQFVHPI
In a few lines:
as §1

In a further test the target is T7, ETV7 (Homo sapiens, UniProt Q9Y603 1-341).
T7 sequence: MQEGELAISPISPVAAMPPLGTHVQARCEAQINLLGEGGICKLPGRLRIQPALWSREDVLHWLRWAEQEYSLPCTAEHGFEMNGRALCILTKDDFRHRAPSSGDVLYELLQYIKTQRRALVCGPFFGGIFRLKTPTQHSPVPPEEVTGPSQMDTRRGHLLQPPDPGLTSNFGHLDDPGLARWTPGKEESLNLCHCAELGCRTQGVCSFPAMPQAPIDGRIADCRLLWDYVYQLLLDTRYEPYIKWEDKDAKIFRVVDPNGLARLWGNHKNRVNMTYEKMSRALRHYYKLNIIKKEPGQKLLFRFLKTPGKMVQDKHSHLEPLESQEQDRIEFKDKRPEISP
The procedure, abridged:
as §1

The target of the next test is T8, ETV3 (Homo sapiens, UniProt P41162-2 1-143).
T8 sequence: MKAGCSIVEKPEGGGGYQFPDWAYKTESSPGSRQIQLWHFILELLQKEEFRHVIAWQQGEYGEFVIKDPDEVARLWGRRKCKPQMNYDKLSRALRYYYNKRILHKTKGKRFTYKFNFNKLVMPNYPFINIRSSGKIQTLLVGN
The procedure, abridged: as §1

In a further test the target is ETV6 (Homo sapiens, UniProt P41212 1-452). The procedure, abridged: as §1
Chain of ETV6 (P41212 whole entry): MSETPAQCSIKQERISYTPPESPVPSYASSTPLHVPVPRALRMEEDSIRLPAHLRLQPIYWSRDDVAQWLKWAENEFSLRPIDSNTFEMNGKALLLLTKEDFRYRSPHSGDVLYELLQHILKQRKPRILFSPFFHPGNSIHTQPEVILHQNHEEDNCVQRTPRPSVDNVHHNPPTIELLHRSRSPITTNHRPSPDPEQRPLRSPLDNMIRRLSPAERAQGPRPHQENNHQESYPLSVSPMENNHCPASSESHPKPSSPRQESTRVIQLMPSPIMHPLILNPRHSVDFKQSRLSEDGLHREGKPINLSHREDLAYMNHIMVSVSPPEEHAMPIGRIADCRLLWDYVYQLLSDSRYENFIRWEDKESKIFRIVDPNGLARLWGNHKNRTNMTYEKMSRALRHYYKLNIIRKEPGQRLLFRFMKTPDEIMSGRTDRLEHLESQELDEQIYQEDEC

Chain of ETV1 (P50549 whole entry): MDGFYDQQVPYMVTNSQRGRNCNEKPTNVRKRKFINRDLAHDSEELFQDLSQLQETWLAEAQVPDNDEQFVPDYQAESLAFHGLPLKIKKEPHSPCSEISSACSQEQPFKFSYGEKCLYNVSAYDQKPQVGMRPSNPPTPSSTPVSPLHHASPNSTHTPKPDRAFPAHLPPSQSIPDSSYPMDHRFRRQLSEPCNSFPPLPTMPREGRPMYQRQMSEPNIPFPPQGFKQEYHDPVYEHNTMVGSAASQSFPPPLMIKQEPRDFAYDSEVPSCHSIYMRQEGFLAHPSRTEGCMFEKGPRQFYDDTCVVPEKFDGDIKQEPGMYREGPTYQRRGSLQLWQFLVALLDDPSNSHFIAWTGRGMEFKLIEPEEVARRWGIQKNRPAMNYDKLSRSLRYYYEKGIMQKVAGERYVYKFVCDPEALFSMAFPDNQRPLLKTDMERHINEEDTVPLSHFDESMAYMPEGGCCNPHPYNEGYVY

Consider AAGATC, for which the binding signal was 1.13 fold enrichment (6-mer frequency, TF over GST control) with ETV2; 1.15 fold enrichment (6-mer frequency, TF over GST control) with ELF3; 1.08 fold enrichment (6-mer frequency, TF over GST control) in the test with ETV1; 1.12 fold enrichment (6-mer frequency, TF over GST control) in the test with ERF; 1.03 fold enrichment (6-mer frequency, TF over GST control) in the test with ETV3L; 1.05 fold enrichment (6-mer frequency, TF over GST control) with ETS2. Besides, the binding signal with SPDEF was 1.27 fold enrichment (6-mer frequency, TF over GST control); with ETV7, 1.08 fold enrichment (6-mer frequency, TF over GST control); with ETV3 it was 1.12 fold enrichment (6-mer frequency, TF over GST control); with ETV6, 1.01 fold enrichment (6-mer frequency, TF over GST control).

For the origin of these results see publication PMC7862700, “An all-to-all approach to the identification of sequence-specific readers for epigenetic DNA modifications on cytosine”.
